# Vaccinia mCherry = inhibitors of vaccinia virus infection (mCherry reporter signal) | 310,000 compounds, 0.63% hits | Potency, µM (doses to about 36.5 µM), usual class: inhibitors | Vaccinia virus mCherry reporter infection, fluorescence; calls by dose curve; tested in A549 cells; further: nearly all actives have a fitted effect of over 35% in size
# VACV Venus inh = vaccinia inhibition (Venus reporter) | Vaccinia virus Venus reporter expression, fluorescence | Potency, µM (series often up to 36.5 µM), most hits filed as inhibitors | 330,000 compounds, 0.46% hits; calls by dose curve; tested in A549 cells; further: nearly all actives have a fitted effect of over 30% in size
# HCV inhibitor = HCV inhibition | Huh7.5.1 HCVcc-Cre infection, luciferase reporter, 44 h | Potency, µM (highest dose often 41.8 µM), hits mostly inhibitors | 340,000 compounds, 3.4% hits | AID 651820; active means well fitted inhibition curve with a large enough effect; inconclusive means small, poorly fitted or top-dose-only effect, or another doubt; inactive means no such curve, though single readings can be large or run the other way
#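 After 44 h co-culture of compound, cells and HCVcc-Cre (~0.5 moi), substrate is added for 15 min at room temperature and luciferase measured over 15 sec. Cells were seeded at 1,000/well and pre-cultured 4 h.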
# Hits are given with their value; . = inactive; ? = inconclusive; / = not tested or not shown; [ ] = dose if it differs, or a comment. Rows were chosen to be rich in hits. Some 3.3% of all compounds tested hit in one or more screens of this group.
SMILES,Vaccinia mCherry,VACV Venus inh,HCV inhibitor
COCCNC(=O)C(=O)NCC(c1cccnc1)N1CCN(c2ccccc2OC)CC1 (stereo not drawn),.,.,/
CCCCCc1ccc(-c2nnc(N)s2)cc1,.,.,.
NC(=O)c1ccsc1NC(=O)c1ccc(S(=O)(=O)N2CCCc3ccccc32)cc1,.,?,11µM
C=CCC[C@@H](Cc1ccc(F)cc1)C(=O)OC[C@@H](Cc1c[nH]c2ccccc12)NC(=O)[C@@H](CC=C)CC(=O)N(CCO)Cc1ccccc1,.,?,?
COc1ccc(S(=O)(=O)Nc2ccc3c(c2)n(C)c(=O)n3C)cc1OC,.,.,3.2µM
O=C(c1ccco1)N1CCN(Cc2nnc(-c3cccc(Br)c3)o2)CC1,.,.,.
O=c1[nH]c(=O)n([C@H]2C[C@@H](O)[C@@H](CO)O2)cc1F,3.55µM,14.1µM,/
CC#CCOC(=O)c1c(C)nc2sc3c(c2c1N)CC[C@@H](O)C3,?,3.55µM,/
O=C(CCNC(=O)c1ccccc1Cl)NN=Cc1ccccc1[N+](=O)[O-],.,.,.
COCCCN1C(=O)C(CC(=O)NCc2ccco2)CC(C(=O)N(C)C)=C1C (stereo not drawn),.,.,/
CN(C)c1ccc(/C=C/c2ccnc3ccccc23)cc1,.,.,/
CCCn1c2ccccc2c2nnc(SCC(=O)Nc3cc(C)on3)nc21,/,10µM,.
O=C(NCc1ccccc1)c1nc(-c2ccc(Cl)cc2)n2c1CCCCC2,.,.,/
O=C(CN1CCCC1c1cccs1)Nc1cc(S(=O)(=O)N2CCCCC2)ccc1Cl (stereo not drawn),/,/,5.01µM
Cc1nc2ccccc2c2oc(C(=O)NCc3ccc4c(c3)OCO4)cc12,?,?,8.91µM
CCOc1ccccc1C(=O)Nc1nnc(C(C)C)s1,.,.,13µM
O=C(CNS(=O)(=O)c1ccc(Cl)cc1)NC1CCCCC1,/,/,.
COc1ccccc1NS(=O)(=O)c1cc(N/C(=N\S(=O)(=O)c2ccccc2)c2ccc(F)cc2)ccc1Cl,.,.,35.5µM
Cc1c(OCC(=O)OC(C)C)ccc2c3c(c(=O)oc12)CCC3,.,.,.
CC12CCC(=O)C=C1CCC1C2CCC2(C)C(O)CCC12 (stereo not drawn),.,.,.
O=S(=O)(c1cccc(C(F)(F)F)c1)N1CCC(Oc2ccc(-n3cnnn3)cc2)CC1,.,?,/
Cc1nnc(SCC(=O)c2cc(C)n(-c3ccc4c(c3)OCO4)c2C)s1,.,.,11µM
O=[N+]([O-])c1ccc2c(c1)/C(=N\O)c1ccccc1-2,.,.,?
Cc1cccc(CNC(=O)c2ccc3oc(=O)n(Cc4ccccc4)c3c2)c1,.,.,/
Cc1ccc2[nH]c3c(N4CCOCC4)ncnc3c2c1,.,.,?
SMILES,Vaccinia mCherry,VACV Venus inh,HCV inhibitor
COc1ccccc1NC(=O)COC(=O)c1ccc2ccccc2n1,.,.,.
CCOC(=O)CSC1=C(C#N)C(c2ccc3c(c2)OCO3)CC(=O)N1 (stereo not drawn),.,?,?
COc1ccc2ccc(OC)c(/C=N/NC(=O)c3cc4ccccc4o3)c2c1,.,.,/
O=C(c1ccccc1)c1ccc(OCCCN2CCCC2)cc1,.,.,.
CC(=O)C(C)Oc1ccc2c3c(c(=O)oc2c1C)CCCC3 (stereo not drawn),/,/,10µM
COC(=O)c1ccc(OC)c(CN2C(=O)N(c3ccc(C(C)=O)cc3)S(=O)(=O)c3ccccc32)c1,.,.,/
COc1ccc(C(=O)c2ccccc2)c2c(O)ccc(C(=O)c3ccccc3)c12,/,?,2.51µM
CCOc1ccc(CCNC(=O)COC(=O)c2[nH]c(C)c(C(C)=O)c2C)cc1OCC,.,.,/
CCNc1nc(SC(C)C(=O)Nc2ccccc2)nc(N(C)C)n1 (stereo not drawn),.,.,.
CC(C)c1ccc(NC(=O)CSc2nnc(-c3ccccc3)n2C)cc1,.,.,/
Cc1ccc(C)c(N2CCN(C3CCCCC3NS(=O)(=O)c3ccccc3)CC2)c1 (stereo not drawn),/,/,11µM
CN(Cc1ccccc1)C(=O)[C@@H]1CCCN1C(=O)[C@@H]1CCCN1C(=O)c1cccs1,.,.,/
CC(=O)c1c(C)[nH]c(C(=O)OCC(=O)NCCc2ccc(Cl)cc2)c1C,/,.,11µM
Cc1ccc(NC(=S)N/N=C/c2ccc([N+](=O)[O-])s2)cc1,10µM,?,?
CN(C)CCCN(C(=O)c1ccc2c(c1)CCCC2)c1nc2c(F)cccc2s1,.,.,7.9µM
O=C(COC(=O)c1ccccc1)Nc1ncc([N+](=O)[O-])s1,.,.,.
CCCCCCn1c(SCC(C)C)nc2c1c(=O)[nH]c(=O)n2C,/,.,?
CCCCn1c(-c2ccccc2)cnc1SCC(=O)NCCc1ccc(OC)c(OC)c1,.,.,11µM
CCOc1ccccc1N(CC)C(=O)c1noc2c1COc1ccc(C)cc1-2,.,.,/
Cc1nn(C)c(Cl)c1NC(=O)OCc1ccc(Cl)cc1Cl,.,.,10µM
Clc1ccc(Cn2cc(/C=N/n3cnnc3)c3ccccc32)cc1,/,?,10µM
COc1ccc(C(=O)O)cc1S(=O)(=O)NCc1ccccn1,.,.,.
Cc1ccc(-n2ncc3c(SCC(N)=O)ncnc32)cc1C,.,.,.
Cc1cc(C)cc(-n2c3ccc(NC(=S)NC4CCCCC4)cc3c(=O)n2C)c1,.,.,/
Cc1cc(OCCNCCO)cc(C)c1Cl,/,.,?
SMILES,Vaccinia mCherry,VACV Venus inh,HCV inhibitor
Cc1coc2c1c(C)cc1oc(=O)c(CC(=O)N[C@@H](CC(C)C)C(=O)O)c(C)c12,/,/,.
CCOC(=O)c1ccccc1NC(=O)c1c(O)c2ccccc2n(CC)c1=O,/,.,.
CCCOc1ccc(Br)cc1/C=N/NC(=O)c1cc(OC)c(OC)c(OC)c1,.,.,?
NC(=O)c1ccsc1NC(=O)COC(=O)Cc1ccsc1,.,.,.
O=C(CS(=O)(=O)c1cccc2nsnc12)Nc1ccc(F)cc1F,.,.,/
COCc1ccc(CN2Cc3ccccc3OC(c3ccccc3OC)C2)o1 (stereo not drawn),.,.,/
O=C(Nc1ccccc1Sc1ccccc1)c1cnn2c1NC(=C1CC1)C=C2C(F)F,.,.,/
CC[C@]12c3[nH]c4cc(CCC(=O)N(C)C)ccc4c3CCN1C(=O)[C@@H](CC(=O)NCc1cccc(C(F)(F)F)c1)C[C@@H]2C(=O)N1CCN(C(=O)c2ccco2)CC1,.,.,.[8.37 µM]
O=C(CSc1nc(-c2cccs2)cc(C(F)(F)F)n1)Nc1cc(OCC(F)(F)C(F)F)cc([N+](=O)[O-])c1,.,.,3.55µM
Cc1nn(Cc2ccc(Cl)cc2Cl)c(C)c1NC(=O)CCl,/,/,13µM
Nc1nc(N)c2c(OCc3ccc(C(F)(F)F)cc3)cccc2n1,10µM,10µM,/
CS(=O)(=O)N1CCc2cc(C(=O)Nc3ccc(Cl)c(C(F)(F)F)c3)ccc21,.,.,/
COC(=O)C1CCN(c2csc3ccc(Cl)cc3c2=O)CC1,.,.,/
CN1CCN(c2ccc(C(CC(N)=O)NC(=O)c3ccccc3)cc2[N+](=O)[O-])CC1 (stereo not drawn),.,.,.
CCCN1CNc2c(c(=O)[nH]c(=S)n2CCc2ccccn2)C1,.,.,/
Cc1cccc(CN(CC(=O)N/N=C/c2cccs2)S(=O)(=O)c2ccc(Cl)cc2)c1,/,?,11µM
O=c1cc(-c2ccc(O)c(O)c2)oc2ccccc12,.,.,/

# Screening results from PubChem.
